Screening data (PubChem)
SIRT5 block: sirtuin-5 (human) deacylase inhibition. AID 652115. actives 1.1% (n = 330,000). Q9NXA8. Purified SirT5, succinyl-peptide AMC, trypsin-coupled fluorescence. inhibition, % at 15 µM; in the data active means inhibition above about 15%
Target sequence (Q9NXA8 whole entry, looked up): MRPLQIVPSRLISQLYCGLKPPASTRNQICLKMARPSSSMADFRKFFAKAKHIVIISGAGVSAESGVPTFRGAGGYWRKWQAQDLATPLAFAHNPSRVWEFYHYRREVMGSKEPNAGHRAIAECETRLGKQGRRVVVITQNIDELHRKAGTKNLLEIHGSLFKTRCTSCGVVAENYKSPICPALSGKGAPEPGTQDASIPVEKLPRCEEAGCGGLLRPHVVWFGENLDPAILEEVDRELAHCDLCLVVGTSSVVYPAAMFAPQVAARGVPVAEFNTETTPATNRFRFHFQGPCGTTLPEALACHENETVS
PGC1a acetyl inh: lowers PGC1a acetylation signal in U2OS cells | AlphaScreen anti-acetyl-lysine; with virally co-expressed GCN5 acetyltransferase | inhibition, % at 15.6 µM | actives 0.17% (n = 350,000) | AID 651687;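 active means every replicate shows inhibition of at least 40%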;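 further: 0% = neutral control wells and 100% = positive control wells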
PAX8 reporter: PAX8 transcriptional activity inhibition | actives 1.2% (n = 360,000) | inhibition, % at 12.6 µM | RMG-I TPO-luciferase reporter, SteadyGlo, 24 h;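 active means mean replicate inhibition at least 60% with every replicate also reaching 60%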;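 further: luciferase light reporting Pax8 driven TPO promoter activity; plate controls were median of neutral control wells for no effect and mitoxantrone controls for full effect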
EWS-Fli block: blocks EWS/Fli oncoprotein-driven transcription | A673 NR0B1-luciferase reporter, viability-normalised | inhibition, % at 12.6 µM | actives 0.67% (n = 350,000);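 active means mean inhibition of at least 50% after viability correction, with every replicate also passing that limit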;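 further: firefly luciferase signal divided by Alamar Blue viability fluorescence both relative to DMSO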
LGR2 antag: Drosophila LGR2 receptor signaling inhibition. inhibition, % at 9.99 µM. HEK293 LGR2, CRE-luciferase, bursicon-stimulated, 4 h. actives 0.35% (n = 380,000);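 active means drop in luminescence signal, shown as inhibition above about 50% in the replicate tests, limit read from the data, passing the limit was not always enough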;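 further: agonist challenge used bursicon conditioned medium at about half maximal strength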
rRNA inh HTS: inhibitors of bacterial rRNA selective over humanized ribosomes. actives 1.6% (n = 350,000). GFP signal change (wild-type ribosome), % (concentration not given with the values). E. coli WT GFP vs humanized-ribosome RFP mutants, fluorescence, 24 h; active compounds read low; DMSO median 0, no signal -100;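 active means significant combined selectivity score with lowered wild-type GFP, culture density cut under 30%, mutant RFP and density less affected; inactive means any of these conditions unmet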
* marks the source's active call; other numbers are inactive results; ? = inconclusive; · = no result given. This is a sample that favours compounds with a hit; in the whole collection about 3.4% have one here.

SMILES	SIRT5 block	PGC1a acetyl inh	PAX8 reporter	EWS-Fli block	LGR2 antag	rRNA inh HTS
O=C(C[C@@H]1CC[C@H]2[C@@H](COC[C@H](O)CN2Cc2ccccc2)O1)N[C@@H]1CCN(Cc2ccccc2)C1	-4	2	16	4	13	4
N#CCCN(C(=O)CCl)c1cccc(Cl)c1	-2	7	1	35	·	-4
Cc1cc(N/N=C/c2ccc(O)c(C)c2O)nc(-c2ccccc2O)n1	·	·	97*	·	37	·
O=C(C#Cc1ccccc1)c1ccc([N+](=O)[O-])cc1	·	-17	11	·	·	·
CN(CC(=O)Nc1ccc(Cl)c(C(F)(F)F)c1)C(=O)c1ccc(S(=O)(=O)N2CCOCC2)cc1	-1	1	25	55*	-8	-2
COc1cc(/C=C/C(=O)OCC(=O)Nc2sc3c(c2C#N)CCC(C)C3)ccc1OCC#N (stereo not drawn)	15*	-9	-3	-19	-15	8
O=C(CSc1nnc(NC(=O)c2ccco2)s1)Nc1cccc(F)c1	22*	0	·	-49	-10	9
CCCC#Cc1ccc([C@@H]2[C@H]3CN(C(=O)Nc4ccc(F)cc4)CC(=O)N3[C@H]2CO)cc1	0	-8	·	·	19	-43
Cc1ccc(-c2ccc([C@H]3[C@@H](CO)N4CCCCN(C(=O)Nc5cccc(F)c5)C[C@H]34)cc2)cc1	3	-26	108*	15	12	-59
C[C@@H]1CN([C@@H](C)CO)C(=O)c2cc(NC(=O)Nc3ccc(C(F)(F)F)cc3)ccc2O[C@@H](C)CCCCO[C@H]1CN(C)Cc1ccc(C(F)(F)F)cc1	·	9	?	-3	9	0
Cc1ccc(-c2csc3ncnc(-n4nnc5ccccc54)c23)cc1	·	-3	2	-3	0	·
C[C@@H]1CN([C@@H](C)CO)C(=O)c2cc(NS(=O)(=O)c3ccc(Cl)cc3)ccc2O[C@@H]1CN(C)Cc1ccc(C(=O)O)cc1	1	8	·	-3	1	3
CC(=O)Nc1cccc2c1O[C@@H](CN(C)C)[C@H](C)CN(C)C2=O	·	·	·	·	·	1
C[C@@H]1CN([C@H](C)CO)C(=O)c2cc(NC(=O)Nc3ccc(C(F)(F)F)cc3)ccc2O[C@@H](C)CCCCO[C@H]1CN(C)S(=O)(=O)c1cn(C)cn1	·	4	12	11	6	-2
Cc1nn(-c2ccccc2)c(C)c1CN(C)C(=O)c1ccc(S(=O)(=O)NCc2ccco2)cc1	-1	·	15	8	-2	-33*
c1ccc(CN2CCC(N3CCC(N4CCCCCC4)CC3)CC2)cc1	32*	·	·	·	13	12
C[C@@H]1CCCCO[C@@H](CN(C)Cc2ccc(C(F)(F)F)cc2)[C@H](C)CN([C@@H](C)CO)C(=O)c2cc(NC(=O)Nc3ccc(F)cc3)ccc2O1	13	4	86*	10	-12	-2
CCOC(=O)c1cnn(CCOC(=O)c2cccs2)c1NC(=O)c1cccs1	·	·	·	·	7	·
COC(=O)[C@@]1(Cc2ccc(F)cc2)[C@H]2c3cc(C(=O)N4CCCC4)n(Cc4cc(F)cc5c4OCOC5)c3C[C@H]2CN1C(=O)c1ccccc1	22*	·	8	-4	-6	4
O=C(CCS(=O)(=O)Cc1ccccc1)Nc1nnc(C(F)(F)F)s1	0	0	38	-49	-1	11
O=C(OC1CCOC1=O)c1ccc(N2CCCC2)c([N+](=O)[O-])c1 (stereo not drawn)	2	-1	-2	2	-2	3
CN(C)C(=O)C[C@@H]1CC[C@H]2[C@@H](COC[C@H](O)CN2C(=O)C2CCCC2)O1	-3	5	-24	-8	-6	2
C[C@H](CO)N1C[C@H](C)[C@H](CN(C)C(=O)Nc2ccc3c(c2)OCO3)Oc2ccc(NC(=O)Nc3ccc4c(c3)OCO4)cc2CC1=O	·	·	·	·	-5	-3
CCC(=O)N(C)C[C@H]1Oc2cc(C#CC3(O)CCCC3)ccc2S(=O)(=O)N([C@H](C)CO)C[C@H]1C	3	-4	·	-2	11	0
CO[C@H](CN(C)Cc1cc(F)ccc1F)[C@H](C)CN(C(=O)Nc1ccc(F)cc1)[C@@H](C)CO	-3	-2	·	-7	19	-8
SMILES	SIRT5 block	PGC1a acetyl inh	PAX8 reporter	EWS-Fli block	LGR2 antag	rRNA inh HTS
Brc1ccc2ncnc(NCc3ccccc3)c2c1	·	42*	·	·	·	·
Cc1ccc2c(c1)sc(=NC(=O)c1cccs1)n2C	-7	·	39	78*	96*	11
N=c1oc2ccccc2cc1C(=O)Nc1ccc(F)cc1	-5	7	-192	26	9	-1
COc1ccc2c3c([nH]c2c1)[C@H](CO)N(C(=O)c1ccccn1)CC31CCN(C(=O)C2CCC2)CC1	-2	·	-17	-12	13	0
C[C@H]1CN([C@@H](C)CO)C(=O)c2ccccc2-c2ccccc2CO[C@H]1CN(C)Cc1ccccc1C(F)(F)F	17*	-6	44	39	18	-1
Cc1ccc(S(=O)(=O)N2CCCCC2)cc1C(=O)N1CCCC1	-1	·	7	-4	-1	0
CCC(C)c1ccccc1NC(=O)c1cccnc1 (stereo not drawn)	-2	6	·	1	-11	-9
Cc1ccc(-c2ccccc2[C@@H]2[C@@H](C#N)N(C(=O)Cc3cccnc3)[C@@H]2CO)cc1	·	·	·	·	·	-4
C=CCC[C@@H](CCCCC)OC(=O)/C=C/[C@H](O)[C@@H](O)C[C@H](O)CC=C	16*	·	7	8	15	5
Cc1cc(Cl)ccc1Nc1ncccc1C(N)=O	2	·	-101	-64	-59	2
O=C(CCS(=O)(=O)c1ccc(F)cc1)Nc1nc(-c2ccccn2)cs1	-4	·	84*	18	26	-15
COc1ccc(S(=O)(=O)Nc2ccc3c(c2)CC(=O)N([C@@H](C)CO)C[C@H](C)[C@H](CN(C)Cc2ccc(Oc4ccccc4)cc2)O3)cc1	17*	-9	12	-1	0	5
COc1cccc(CN2[C@@H](CO)[C@H](c3ccccc3)C23CN(C(=O)C2CCCC2)C3)c1	26*	7	-7	16	6	1
COc1cccc(-c2ccc3c(c2)[C@H]2[C@H](CCN2C(=O)c2cccc(F)c2)[C@H](CO)N3)c1	3	-12	-22	4	22	2
Cc1cc(C(=O)Nc2ccc3c(c2)C(=O)N(C)[C@@H]2CC[C@@H](CC(=O)NC4CCCC4)O[C@H]2CO3)no1	-4	4	3	-3	11	3
C[C@H](CO)N1C[C@H](C)[C@H](CN(C)S(=O)(=O)c2ccc(F)cc2)Oc2ccc(NC(=O)Nc3ccc(C(F)(F)F)cc3)cc2CC1=O	8	4	·	46	0	0
COc1ccc(Cl)cc1NC(=O)N1CCN(c2ccccc2OC)CC1	-1	2	-22	-3	·	-30*
O=C(O)COc1ccccc1/C=N/NC(=O)CSc1nnc(SCc2cccc3ccccc23)s1	17*	-5	-3	6	-23	6
COc1cc(C2CC(=O)N(c3ccc(C)cc3)C(=O)C2)cc(OC)c1OC	-1	·	20	53*	-10	16
C[C@H](CO)N1C[C@H](C)[C@H](CN(C)C(=O)Cc2ccccc2)OCCCC[C@H](C)Oc2ccc(NS(=O)(=O)c3ccc(F)cc3)cc2C1=O	·	8	14	5	0	-2
COc1ccc(NC(=O)N(C)C[C@@H]2Oc3cc(C#CCC(C)C)ccc3S(=O)(=O)N([C@@H](C)CO)C[C@H]2C)cc1	31*	-1	50	16	22	-7
CC(C)(C)OC(=O)CC(S(=O)(=O)c1ccccc1)S(=O)(=O)c1ccccc1	·	6	86*	-5	12	-10
